Results as given in PMC4336329 (PLoS ONE, 2015).
About 14,000 (4.5%) of roughly 310,000 compounds showed an effect of 50% or more. Effects have a minus sign here. Many of the other results were omitted from the sample, so strong results are more common in it than they were.

Target: human ether-à-go-go-related gene (hERG) potassium channel (human, UniProt Q12809)
Assay: primary screen, population patch clamp on CHO cells stably expressing hERG; higher = less effect of the substance
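Further: peak tail current of the secondary pulse compared with the same well before compound.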

Chain of human ether-à-go-go-related gene (hERG) potassium channel (Q12809 whole entry, looked up): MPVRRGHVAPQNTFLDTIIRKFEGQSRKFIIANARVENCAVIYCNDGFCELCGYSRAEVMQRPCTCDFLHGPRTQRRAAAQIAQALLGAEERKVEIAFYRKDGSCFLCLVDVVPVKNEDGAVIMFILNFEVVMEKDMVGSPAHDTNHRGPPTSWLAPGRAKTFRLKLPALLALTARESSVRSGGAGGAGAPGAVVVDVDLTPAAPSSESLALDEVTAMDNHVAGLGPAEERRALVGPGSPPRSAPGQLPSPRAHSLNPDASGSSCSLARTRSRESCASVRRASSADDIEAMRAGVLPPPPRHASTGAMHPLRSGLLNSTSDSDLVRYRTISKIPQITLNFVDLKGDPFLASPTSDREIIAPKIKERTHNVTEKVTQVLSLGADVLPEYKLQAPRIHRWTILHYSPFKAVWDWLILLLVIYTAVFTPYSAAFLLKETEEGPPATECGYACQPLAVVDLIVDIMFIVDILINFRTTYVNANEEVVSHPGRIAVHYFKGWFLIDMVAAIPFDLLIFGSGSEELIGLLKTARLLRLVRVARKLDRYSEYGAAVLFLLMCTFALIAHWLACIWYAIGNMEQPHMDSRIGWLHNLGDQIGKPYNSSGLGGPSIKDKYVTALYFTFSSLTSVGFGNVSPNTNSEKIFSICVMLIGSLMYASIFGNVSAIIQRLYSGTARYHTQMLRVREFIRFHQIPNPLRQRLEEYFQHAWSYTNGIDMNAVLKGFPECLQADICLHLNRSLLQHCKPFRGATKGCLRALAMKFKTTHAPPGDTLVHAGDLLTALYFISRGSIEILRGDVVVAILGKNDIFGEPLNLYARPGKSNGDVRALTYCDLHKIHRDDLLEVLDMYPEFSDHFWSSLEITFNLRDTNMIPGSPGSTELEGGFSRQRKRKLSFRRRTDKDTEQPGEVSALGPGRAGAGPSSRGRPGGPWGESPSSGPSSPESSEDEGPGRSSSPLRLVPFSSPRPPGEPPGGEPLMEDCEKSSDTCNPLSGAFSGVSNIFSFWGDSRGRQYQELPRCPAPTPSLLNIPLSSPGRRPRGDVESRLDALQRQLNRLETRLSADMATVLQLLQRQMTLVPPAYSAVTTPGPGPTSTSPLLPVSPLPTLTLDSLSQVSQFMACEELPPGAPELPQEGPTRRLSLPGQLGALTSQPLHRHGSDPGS

SMILES	hERG current change (%, negative = inhibition) at 10uM [%]
O=C(/C=C/c1cccs1)Nc1nccs1	15.8
Cn1c(=O)n(C)c2cc(N3CCCCC3)c(NC(=O)c3cccc(Cl)c3)cc21	14.8
Cc1ccc(Nc2cc(C)c3ccc(O)cc3n2)cc1C.Cl	-58.5
O=C(c1ccc(Cl)c([N+](=O)[O-])c1)N1CCN(Cc2ccc3c(c2)OCO3)CC1	-26.7
CCN(CCCNC(=O)CC(C(=O)N1CCc2ccccc21)n1ccnc1)c1cccc(C)c1 (centres unmarked)	-65
COc1cc(/C=C/C(=O)O)cc(S(=O)(=O)Nc2ccccc2SC)c1OC	15.5
COc1ccc(OC)c(NC(=O)Cc2coc3ccc4ccccc4c23)c1	0.772
CCCN(CCC)CCCNc1ccc2nnc(-c3ccc(F)cc3)n2n1	-55.9
COc1ccc(S(=O)(=O)N2Cc3ccccc3CC2C(=O)N2CCOCC2)cc1 (centres unmarked)	-59.2
N#C/C(=C\c1ccc(-c2ccccc2[N+](=O)[O-])o1)C(N)=O	24.6
O=C(COc1ccc(Cl)cc1)N1CCN(Cc2ccc([N+](=O)[O-])cc2)CC1.O=C(O)C(=O)O	-74.2
O=C(Nc1ccc(C2=NCCN2)cc1)c1ccc(C(=O)Nc2ccc(C3=NCCN3)cc2)c([N+](=O)[O-])c1	20.1
O=C(Nc1ccc2c(c1)CCC2)c1ccccc1	9.66
CCO[C@@H]1OC(C(=O)N2CCN(Cc3ccc4c(c3)OCO4)CC2)=C[C@H](C2CC2)[C@H]1CCCO	-18.7
COc1ccc(NC(=O)CSc2ccc3nnc(-c4ccccn4)n3n2)cc1	-20.9
COc1cccc(/C=N/NC(=O)c2nc(-c3ccccc3)cc(-c3ccccc3)n2)c1O	-9.46
COc1ccccc1N1CCN(CCCOc2ccc(F)cc2)CC1	-71.8
CCCNC(=O)C1(CC2CC(c3ccccc3)=NO2)CCNCC1 (centres unmarked)	23.5
CC(C)Sc1nc2ccccc2n2cnnc12	-6.25
CCCc1cc(=O)oc2c(C)c(OCC(=O)NCCCn3ccnc3)ccc12	-75.3
COC(C/C=C\C(=O)[C@H](C)OCc1ccccc1)OC	9.66

SMILES	hERG current change (%, negative = inhibition) at 10uM [%]
Cc1cc(Nc2ccc(F)c(Cl)c2)n2nc(C)nc2n1	-18
C/C(=N/OCc1ccc(Br)cc1)c1ccccn1	6.29
Cc1ccc(C(=O)NC(=S)NNC(=O)COc2ccccc2C)cc1	15.3
Cc1cccc(NC(=S)N2CCN(Cc3ccccc3)CC2)c1C	-13.2
Cc1ccc(C(O)CN2C3=NCCCN3c3ccccc32)cc1.Cl (centres unmarked)	-67.4
CCOc1ccc2nc(C)cc(Nc3ccc(N4CCOCC4)cc3)c2c1.Cl	-73
COc1ccc(-n2c(CN3CCC(C(N)=O)CC3)nc3ccc([N+](=O)[O-])cc3c2=O)c(OC)c1	-3.9
Fc1ccc(NC(=S)NCCc2ccccc2)c(F)c1F	-1.12
COc1cccc(-c2csc(N3CCN(Cc4ccccc4)CC3)n2)c1	0.166
CCN1CCN(c2nc3ccccc3n3cnnc23)CC1	-14.8
COC(=O)C1=C(C)N(c2cccc(Cl)c2)C(=O)C1	9.01
CC(C)Sc1nsc2nc(=O)c(/C=C3\C=Nc4ccccc43)c(N)n12	11.7
O=C1CC(N2CCC(n3c(=O)[nH]c4ccccc43)CC2)C(=O)N1c1ccc(F)cc1 (centres unmarked)	-7.5
Cc1onc(-c2c(Cl)cccc2Cl)c1C(=O)NCc1cccs1	-9.65
O=C(Cn1ncc2c([nH]c3ccccc32)c1=O)Nc1cccnc1	10.3
Cc1ccc(N2C(=O)NC(=O)/C(=C\c3ccoc3)C2=O)cc1	22
c1cnc(N2CCSCC2)nc1	0.773
O=C(NNS(=O)(=O)c1ccccc1)c1cc2cc3ccccc3nc2s1	-10.4
O=C(CN1CCN(C(c2ccccc2)c2ccccc2)CC1)NC(=O)NCc1ccco1	-5.1
CCCCC1(c2ccc(F)cc2)NC(=O)N(CC(=O)N2CCN(C(=O)c3ccco3)CC2)C1=O (centres unmarked)	-52.6
COc1cc(/C=N/NC(=O)COc2ccccc2[N+](=O)[O-])ccc1OC(=O)c1ccco1	-1.29

SMILES	hERG current change (%, negative = inhibition) at 10uM [%]
CCCCNC(=O)CCn1nc(-c2ccccc2)ccc1=O	-40
O=C(CN1CCCN(S(=O)(=O)c2ccc(F)cc2)CC1)Nc1ccccc1Br	-49.1
Cc1cccc(OCCOC(=O)C2CCN(S(=O)(=O)c3cccs3)CC2)c1	6.58
CCOc1cccc2sc(N(CCCN(C)C)C(=O)c3ccc(C(=O)c4ccccc4)cc3)nc12.Cl	-72.1
Cc1c(C(=O)NCC(c2ccco2)N(C)C)oc2c(Cl)cccc12 (centres unmarked)	-36.9
O=C(Nc1ccc(SC(F)F)cc1)c1ccc2nccnc2c1	-17.1
COc1ccc(CCNC(=O)c2cc(-c3ccco3)nc3ccccc23)cc1	2.98
C=CCNC(=O)CN1N=C(c2ccc(C)cc2)CCC1=O	-44.3
COc1ccc(-c2cc(C(=O)Nc3ccccc3O)c3ccccc3n2)cc1	13.1
CS(=O)(=O)Nc1ccccc1C(=O)N1CCOCC1	16.4
Cl.OC(CCCN1CCCCC1)(c1ccccc1)c1ccccc1	-44
CCCCN(C(=O)Cc1ccc(S(=O)(=O)N2CCOCC2)s1)c1c(N)n(CCCC)c(=O)[nH]c1=O	0.586
O=C(c1ccccc1-n1cccc1)N1N=C(C(F)F)CC1(O)C(F)F (centres unmarked)	-63.2
COc1ccc(OCC(=O)NNC(=O)c2nn(C)c(=O)c3ccccc23)cc1	-21.1
CC(=O)c1cccc(-n2nnnc2SCC(=O)Nc2cccc(NC(=O)c3ccco3)c2)c1	-60.7
CCCCN(C)C(=O)c1nc2ccccn2c1CNCCCn1nnc2ccccc21	-38
O=C1Nc2ccc(Br)cc2C1(O)c1ccc(F)cc1 (centres unmarked)	7
O=S(=O)(c1ccccc1F)N1CCN(c2nc(-c3cccnc3)nc3ccccc23)CC1	-41.9
CCn1c(=O)c(C(=O)NCCCc2ccccc2)c(O)c2ccccc21	8.18
O=C(c1ccc(COc2ccccc2Cl)o1)N1N=C(C(F)F)CC1(O)C(F)F (centres unmarked)	17.1
